Data: PubChem BioAssay (NCI)
This is part of a sample that, as a whole, favours compounds with a hit. Of some 83,000 tested, about 20% had one in any assay.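 In brief: 96-well plates, 48 h treatment, single concentration, percent growth endpoint.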 Active and inactive are the calls of the source. Rule for the calls: active = growth percent below 10; inactive = the rest.

Experiments:
Experiment in all cases: NCI-60 one-dose screen, 48 h (100 = growth as untreated, 0 = no growth, -100 = all killed)
Details in all cases: 10 µM unless noted
NCI-H23 lung = system: NCI-H23 lung
NCI-H226 lung = system: NCI-H226 lung
NCI-H322M lung = system: NCI-H322M lung
HOP-62 NSCLC = system: HOP-62 NSCLC
NCI-H460 lung = system: NCI-H460 lung
HOP-92 NSCLC = system: HOP-92 NSCLC
NCI-H522 lung = system: NCI-H522 lung
A549/ATCC NSCLC = system: A549/ATCC NSCLC
786-0 renal = system: 786-0 renal
COLO 205 colon = system: COLO 205 colon
DU-145 prostate = system: DU-145 prostate
K-562 leukemia = system: K-562 leukemia
MALME-3M melanoma = system: MALME-3M melanoma
MDA-MB-231 breast = system: MDA-MB-231 breast
RXF 393 renal = system: RXF 393 renal
SF-268 CNS = system: SF-268 CNS
SF-295 CNS = system: SF-295 CNS
SF-539 CNS = system: SF-539 CNS
UACC-257 melanoma = system: UACC-257 melanoma
M14 melanoma = system: M14 melanoma

Measured: growth

Cc1[nH]n(-c2cccc(Cl)c2)c(=O)c1/C=C1\C=Nc2ccc(Br)cc21
active: HOP-62 NSCLC -16.4% | NCI-H460 lung -72.9% | HOP-92 NSCLC -16.9% | A549/ATCC NSCLC -8.71% | 786-0 renal -4.37% | COLO 205 colon 7.07% | RXF 393 renal -44.4%
inactive: NCI-H23 lung 31.7% | NCI-H226 lung 69.1% | NCI-H322M lung 54.9% | NCI-H522 lung 29.2% | DU-145 prostate 36.2% | K-562 leukemia 64% | MALME-3M melanoma 12.6% | MDA-MB-231 breast 17.4% | SF-268 CNS 51.1% | SF-295 CNS 31.3% | SF-539 CNS 42.2% | UACC-257 melanoma 75.1% | M14 melanoma 54.3%

CC(=O)N1c2ccccc2NC2=C(C(=O)N(C)C2(C)C)C1C (configuration not stated)
inactive: NCI-H23 lung 50.2% | NCI-H226 lung 91.1% | NCI-H322M lung 73.4% | HOP-62 NSCLC 61.6% | NCI-H460 lung 21.9% | HOP-92 NSCLC 37.5% | NCI-H522 lung 18.6% | A549/ATCC NSCLC 80.3% | 786-0 renal 80.1% | COLO 205 colon 14.2% | DU-145 prostate 79% | K-562 leukemia 16.6% | MALME-3M melanoma 44.3% | MDA-MB-231 breast 63.3% | RXF 393 renal 27.8% | SF-268 CNS 43% | SF-295 CNS 46% | SF-539 CNS 20.1% | UACC-257 melanoma 36.4% | M14 melanoma 21.5%

CC(Oc1ccc(C(=O)NS(=O)(=O)C(C)(C)C)cc1C(F)(F)F)c1ccc(Oc2ccccc2)cn1 (configuration not stated)
inactive: NCI-H23 lung 83.8% | NCI-H226 lung 81.5% | NCI-H322M lung 88.3% | HOP-62 NSCLC 78.2% | NCI-H460 lung 96.9% | HOP-92 NSCLC 73.1% | NCI-H522 lung 17.2% | A549/ATCC NSCLC 94.5% | 786-0 renal 77.7% | COLO 205 colon 77.1% | DU-145 prostate 97% | K-562 leukemia 34.7% | MALME-3M melanoma 59.4% | MDA-MB-231 breast 81% | RXF 393 renal 65.8% | SF-268 CNS 67.8% | SF-295 CNS 55.9% | SF-539 CNS 76% | UACC-257 melanoma 78.9% | M14 melanoma 57.3%

COc1ccccc1-c1c(-c2ccc(Cl)cc2)c2cc3c(cc2[nH]c1=O)OCCO3
inactive: NCI-H23 lung 72.8% | NCI-H226 lung 84% | NCI-H322M lung 89% | HOP-62 NSCLC 89.8% | NCI-H460 lung 66.3% | HOP-92 NSCLC 80.7% | NCI-H522 lung 62.4% | A549/ATCC NSCLC 63.6% | 786-0 renal 85.4% | COLO 205 colon 92.6% | DU-145 prostate 83.6% | K-562 leukemia 44.3% | MALME-3M melanoma 87.4% | MDA-MB-231 breast 95.5% | SF-268 CNS 68.2% | SF-295 CNS 58.5% | SF-539 CNS 88.2% | UACC-257 melanoma 73%

COc1cc(COC(=O)CCCCC[P+](c2ccccc2)(c2ccccc2)c2ccccc2)c(OC)c2c1OCO2
inactive: NCI-H23 lung 51.9% | NCI-H226 lung 67.6% | NCI-H322M lung 84.1% | HOP-62 NSCLC 79.2% | NCI-H460 lung 64.5% | HOP-92 NSCLC 20.1% | NCI-H522 lung 50.2% | A549/ATCC NSCLC 81.2% | 786-0 renal 91.9% | COLO 205 colon 71.4% | DU-145 prostate 83.5% | K-562 leukemia 19.4% | MDA-MB-231 breast 70.2% | SF-268 CNS 75.1% | SF-295 CNS 76.9% | SF-539 CNS 78.2% | UACC-257 melanoma 15.6%
active: MALME-3M melanoma 5.27%

O=S(=O)(NCCNc1nccc(-c2c(-c3ccc(F)c(O)c3)nc3occn23)n1)c1ccccc1
active: MALME-3M melanoma -0.538%
inactive: NCI-H23 lung 55.1% | NCI-H226 lung 92.1% | NCI-H322M lung 72.7% | HOP-62 NSCLC 76.9% | NCI-H460 lung 29.7% | HOP-92 NSCLC 43.7% | NCI-H522 lung 55.2% | A549/ATCC NSCLC 45.8% | 786-0 renal 88.5% | COLO 205 colon 40.6% | DU-145 prostate 57.1% | K-562 leukemia 33.6% | MDA-MB-231 breast 27.7% | SF-268 CNS 57% | SF-295 CNS 93.3% | SF-539 CNS 96% | UACC-257 melanoma 25%

COc1ccc(C(=O)c2cc3c(N)c(C(=O)Nc4cccc5ccccc45)sc3nc2C)cc1
active: NCI-H460 lung 3.06% | NCI-H522 lung -28.8% | COLO 205 colon -37.7% | DU-145 prostate 9.48% | K-562 leukemia 7.36% | SF-539 CNS -9.85%
inactive: NCI-H23 lung 30.7% | NCI-H226 lung 47.4% | NCI-H322M lung 51.4% | HOP-62 NSCLC 30.2% | HOP-92 NSCLC 44.5% | A549/ATCC NSCLC 17.6% | 786-0 renal 31.6% | MALME-3M melanoma 55% | MDA-MB-231 breast 15.7% | SF-268 CNS 29.1% | SF-295 CNS 19.7% | UACC-257 melanoma 55.8%

Cc1ccc(-c2csc(/N=C3\C(=O)Nc4ccccc43)n2)cc1
inactive: NCI-H23 lung 23.5% | NCI-H226 lung 62.1% | NCI-H322M lung 47.1% | HOP-62 NSCLC 25.3% | A549/ATCC NSCLC 23% | 786-0 renal 14.7% | DU-145 prostate 42.2% | MDA-MB-231 breast 11.2% | SF-268 CNS 33% | SF-295 CNS 13.9% | SF-539 CNS 20.3% | UACC-257 melanoma 11.9% | M14 melanoma 13.4%
active: NCI-H460 lung 8.52% | HOP-92 NSCLC -16.1% | NCI-H522 lung -57.6% | COLO 205 colon -15.6% | K-562 leukemia 1.43% | MALME-3M melanoma -3.69% | RXF 393 renal -4.86%

C=C(C)[C@@H]1CC[C@]2(C=O)CC[C@]3(C)[C@H](CC[C@@H]4[C@@]5(C)CCCNC(C)(C)[C@@H]5CC[C@]43C)[C@@H]12
active: COLO 205 colon -78.8% | K-562 leukemia 0.984%
inactive: NCI-H23 lung 78.7% | NCI-H226 lung 91.7% | NCI-H322M lung 91.5% | HOP-62 NSCLC 94.5% | NCI-H460 lung 16.7% | HOP-92 NSCLC 54.5% | NCI-H522 lung 84.1% | A549/ATCC NSCLC 62.2% | 786-0 renal 80.9% | DU-145 prostate 77.6% | MALME-3M melanoma 77.7% | MDA-MB-231 breast 91.2% | RXF 393 renal 85.9% | SF-268 CNS 90.8% | SF-295 CNS 105% | SF-539 CNS 90.1% | UACC-257 melanoma 86.6% | M14 melanoma 81%

c1ccc(-c2nn(-c3ccccc3)[n+](-c3ccccc3-c3ccccc3)n2)cc1
inactive: NCI-H226 lung 28.1% | NCI-H322M lung 40.6% | HOP-62 NSCLC 32.6% | A549/ATCC NSCLC 17.3% | 786-0 renal 30.8% | DU-145 prostate 22.8% | MDA-MB-231 breast 35.5% | RXF 393 renal 10.1% | SF-268 CNS 22% | SF-539 CNS 22.9% | M14 melanoma 23.2%
active: NCI-H23 lung 5.14% | NCI-H460 lung 5.11% | HOP-92 NSCLC -24.4% | NCI-H522 lung -7.02% | COLO 205 colon -34.5% | K-562 leukemia 5.29% | MALME-3M melanoma -31.7% | SF-295 CNS 3.4% | UACC-257 melanoma 9.82%

CCCCCCOc1ccc(/C=N/Nc2cc(C)nc3ccc(Br)cc23)cc1
active: NCI-H322M lung -73.7% | HOP-62 NSCLC -65.4% | NCI-H460 lung -72% | NCI-H522 lung -61.4% | A549/ATCC NSCLC -59.5% | 786-0 renal -87.7% | COLO 205 colon -51.8% | DU-145 prostate -82.9% | K-562 leukemia -64.5% | MALME-3M melanoma -82.3% | MDA-MB-231 breast -88.9% | RXF 393 renal -97.3% | SF-268 CNS -1.78% | SF-295 CNS -83.3% | SF-539 CNS -84.8% | M14 melanoma -44.4%
inactive: NCI-H23 lung 14% | NCI-H226 lung 71.1% | HOP-92 NSCLC 34.5% | UACC-257 melanoma 117%

CC(O)/C=C/C=C/C(O)CC/C=C/C(=O)NCC(C)(C)O (configuration not stated)
inactive: NCI-H23 lung 95.3% | NCI-H226 lung 108% | NCI-H322M lung 106% | HOP-62 NSCLC 110% | NCI-H460 lung 101% | HOP-92 NSCLC 96.1% | NCI-H522 lung 79.4% | A549/ATCC NSCLC 96.1% | 786-0 renal 109% | COLO 205 colon 118% | DU-145 prostate 106% | K-562 leukemia 72.8% | MALME-3M melanoma 112% | MDA-MB-231 breast 111% | RXF 393 renal 121% | SF-268 CNS 108% | SF-295 CNS 107% | SF-539 CNS 109% | UACC-257 melanoma 91.5% | M14 melanoma 101%

CCn1ccnc1C(=O)/C=C/c1ccc(CC(=O)Nc2ccc(F)cc2)cc1
inactive: NCI-H23 lung 29.2% | NCI-H226 lung 87.4% | NCI-H322M lung 35.4% | HOP-92 NSCLC 62.8% | NCI-H522 lung 18.2% | A549/ATCC NSCLC 32.9% | 786-0 renal 24.6% | COLO 205 colon 33.4% | MALME-3M melanoma 92.4% | MDA-MB-231 breast 25.9% | RXF 393 renal 26% | SF-295 CNS 22.2% | UACC-257 melanoma 83.5% | M14 melanoma 75.5%
active: HOP-62 NSCLC 8.48% | NCI-H460 lung 5.47% | DU-145 prostate -24.8% | K-562 leukemia 7.76% | SF-268 CNS 5% | SF-539 CNS 1.75%

N#Cc1c(NC(=O)c2cccc(Br)c2)sc2c1CCCC2
inactive: NCI-H23 lung 91% | NCI-H226 lung 89.8% | NCI-H322M lung 79.1% | HOP-62 NSCLC 83.3% | NCI-H460 lung 75.3% | HOP-92 NSCLC 86.2% | NCI-H522 lung 75.9% | A549/ATCC NSCLC 75.2% | 786-0 renal 82.6% | COLO 205 colon 94.2% | DU-145 prostate 89.7% | K-562 leukemia 22.5% | MALME-3M melanoma 62.4% | MDA-MB-231 breast 82.2% | RXF 393 renal 96.8% | SF-268 CNS 97.6% | SF-295 CNS 80.8% | SF-539 CNS 86.6% | UACC-257 melanoma 83.4% | M14 melanoma 72.2%

C=C(C)[C@@H]1CC[C@]2(C(=O)O)CC[C@]3(C)[C@H](CC[C@@H]4[C@@]5(C)C[C@@H](CC#Cc6ccc(Br)cc6)C(=O)C(C)(C)[C@@H]5CC[C@]43C)[C@@H]12
inactive: NCI-H23 lung 31.2% | NCI-H226 lung 17.3% | NCI-H322M lung 65.7% | HOP-62 NSCLC 52.3% | NCI-H460 lung 42.3% | HOP-92 NSCLC 65.8% | NCI-H522 lung 17.3% | A549/ATCC NSCLC 33.1% | 786-0 renal 63.1% | COLO 205 colon 69.1% | DU-145 prostate 40% | K-562 leukemia 42.8% | RXF 393 renal 52.6% | SF-268 CNS 72.1% | SF-295 CNS 58.9% | SF-539 CNS 61.1% | UACC-257 melanoma 52.7%
active: MALME-3M melanoma -19.9% | MDA-MB-231 breast 0.351% | M14 melanoma 5.57%
